An excerpt weighted towards active compounds, which were near 2.4% of everything screened.
D2 PAM-1 – human D2 receptor positive allosteric modulation | DiscoveRx D2 beta-arrestin cells, luminescence, 90 min; 100% = 57 uM dopamine signal | potentiation, % (no concentration beside the values) | 0.23% of 360,000 active; in the data active = potentiation above about 50%; inconclusive = mostly about 30% to 49%
Target sequence (P14416 whole entry, looked up): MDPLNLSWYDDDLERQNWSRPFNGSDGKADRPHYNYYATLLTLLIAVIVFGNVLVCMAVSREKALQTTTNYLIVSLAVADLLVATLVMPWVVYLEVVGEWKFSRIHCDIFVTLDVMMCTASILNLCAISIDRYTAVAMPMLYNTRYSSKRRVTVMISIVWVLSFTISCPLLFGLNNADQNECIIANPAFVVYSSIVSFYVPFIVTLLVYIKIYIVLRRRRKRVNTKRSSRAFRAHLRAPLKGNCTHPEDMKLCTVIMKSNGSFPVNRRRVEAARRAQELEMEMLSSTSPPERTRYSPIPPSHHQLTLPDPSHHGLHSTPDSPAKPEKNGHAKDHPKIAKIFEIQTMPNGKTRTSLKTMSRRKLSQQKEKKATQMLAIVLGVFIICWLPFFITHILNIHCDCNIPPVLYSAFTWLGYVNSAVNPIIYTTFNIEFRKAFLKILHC
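D2 cells co-treated with compound plus 50 nM dopamine (EC20) for 90 min at 37 deg C to detect potentiation. Beta-arrestin recruitment was read as enzyme-fragment luminescence after 1 h at ambient temperature. Full response was set by 57 uM dopamine.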
D2 ag-1 – human D2 receptor agonism in beta-arrestin assay | P14416 | DiscoveRx PathHunter D2 beta-arrestin, luminescence, 90 min; 100% = 57 uM dopamine signal | activation, % (concentration not given with the values) | 0.084% of 360,000 active | AID 624465; in the data active = activation above about 40%; inconclusive = between about 15% and that limit
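DiscoveRx PathHunter D2 beta-arrestin cells (2,100/well) attached overnight, then compound-stimulated 90 min at 37 C in HBSS/10 mM HEPES/0.1% Tween-20 buffer; beta-galactosidase complementation read by luminescence after 1 h at ambient temperature. Dopamine 57 uM final (EC100) as control.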
D2 ag-2 – D2 dopamine receptor (human) agonism. 0.53% of 340,000 active. HEK293 T-REx D2 cells, calcium flux agonist mode. activation, % at 2 µM. AID 485358. P14416;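 active = activation over 3 SD above normal in the single-dose calcium agonist read, cut at about 30% in these data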; note: 0% is about no effect
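Tetracycline-induced HEK293 Trex cells with D2 receptor force-coupled to calcium signaling, plated overnight at 30 C and loaded with no-wash calcium dye. Calcium flux read kinetically for 180 s after compound addition; responses flag agonists.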
D2 PAM-2 – D2 dopamine receptor (human) potentiation; P14416; HEK293 T-REx D2, calcium flux, EC20 dopamine potentiation; potentiation, % at 10 µM; 0.34% of 340,000 active; AID 485347;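 active = potentiation over 3 SD above the plate norm, cut at about 30% in these data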; note: 0% is about no effect
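Potentiation of an EC20 dopamine calcium response is measured in a force-coupled, tetracycline-inducible Hek293 Trex D2 line. Compound-only kinetic reads over 180 s flag agonists before dopamine addition.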
D2 antag – antagonizes the human D2 dopamine receptor. 2% of 340,000 active. P14416. inhibition, % at 10 µM. AID 485344. HEK293 TREx D2 cells, calcium flux, dopamine EC80; in the data active = inhibition above about 30%; inactive = below that, where a call was filed; note: 0% is about no effect
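Antagonism is scored as inhibition of an EC80 dopamine-evoked calcium signal in a force-coupled, tetracycline-inducible HEK293 T-REx D2 line, with compound present 180 s before agonist.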
An asterisk follows results filed as active; ? = inconclusive; nt = no result shown; ! = repeats disagree.

SMILES	D2 PAM-1	D2 ag-1	D2 ag-2	D2 PAM-2	D2 antag
CCCn1nc(C(=O)NCc2ccc3c(c2)OCO3)c2ccccc2c1=O	-6.1	10.7	-1.2	38.7*	5.4
Cc1ccc(Cn2nnc3c(=O)[nH]c(C4CCCN(S(=O)(=O)c5ccc(F)cc5)C4)nc32)cc1 (centres undefined)	-3.8	-2.3	-0.2	nt	-19.5
CC1CC(C)CN(c2ccc(-n3cnnn3)cc2[N+](=O)[O-])C1 (centres undefined)	2.1	-7.0	-0.1	0.8	-3.8
S=C(NCCc1ccccc1)N1CCn2cccc2C1c1cccnc1 (centres undefined)	-18.6	-3.5	0.4	-17.2	37.3*
CCn1c(=O)c(C(=O)NNC(=O)c2cccc(Cl)c2)c(O)c2ccccc21	-2.6	4.6	17.9	45.5*	11.7
COc1ccc(CN2CCC(C(=O)c3cccc(Cl)c3)CC2)cc1	-4.2	1.4	nt	-13.4	nt
O=C(CN1CCN(c2ccccn2)CC1)Nc1ccc(Oc2ccccc2)cc1	10.2	49.9*	nt	nt	nt
OCCC1CN(Cc2cccn2-c2ncccn2)CCN1Cc1ccccc1 (centres undefined)	-14.5	-0.5	-1.8	5.6	30.6*
O=Nc1c(O)ccc2cc(S(=O)(=O)O)ccc12	100.4*	?	nt	nt	nt
CCN(Cc1ccccc1)S(=O)(=O)c1cc(C(=O)Nc2cc(Cl)cc(Cl)c2)ccc1F	nt	nt	nt	-8.2	nt
O=C(Nc1cccc(Cl)c1)NC1CCN(C2CCCCC2)C1 (centres undefined)	-25.6	4.8	-1.1	-21.9	84.9*
Cc1cc(C)cc(CSc2ccc(S(=O)(=O)N3CCCC3)cn2)c1	0.4	-0.1	1.0	-12.7	-0.5
Cc1cccc(N(CC(=O)NC2CCCC2)C(=O)CS(=O)CC(=O)Nc2ccc3c(c2)OCO3)c1C (centres undefined)	-7.1	-2.6	0.5	-5.0	-10.7
CCOc1ccc(CNc2ccc(N3CCN(Cc4ccccc4)CC3)cc2)cc1	-23.1	2.7	0.0	-8.4	59.0*
COCCn1c(C)cc(/C=C(\C#N)C(=O)OC(C)C(=O)Nc2ccc(NC(C)=O)cc2)c1C (centres undefined)	1.0	-0.2	0.0	-3.5	33.4*
CON/C=C(\C=Nc1ccccc1)c1ncc(C(F)(F)F)cc1Cl	-8.0	-1.1	1.2	34.4*	-4.2
Cc1[nH]c2ccccc2c1/C=N/Nc1ccc([N+](=O)[O-])cc1	-17.5	-11.8	21.9	-1.6	20.0
O=C(NCC1OCCc2ccccc21)c1cc(COc2ccc(F)cc2Cl)on1 (centres undefined)	-9.3	-2.9	0.7	-10.2	50.2*
CCN1CCN(c2cc(C)c3cc(NC(=S)NCCCN4CCc5ccccc5C4)ccc3n2)CC1	-14.5	-2.9	0.6	-32.0	52.6*
Cc1cc(C)c2oc(-c3ccc(C)c(NC(=O)/C=C/c4ccco4)c3)nc2c1	nt	nt	-0.8	-5.1	nt
COc1ccc(CCNC(=O)CSc2nc3ccccc3o2)cc1	2.8	-2.8	-1.4	4.8	39.2*
N#C/C(=C\C=C\c1ccccc1)C(=O)NCc1ccco1	5.4	-2.0	-1.3	-5.4	36.9*
CC(=O)NC1=NN(C(C)=O)C(C)(CS(=O)(=O)c2ccc3ccccc3c2)S1 (centres undefined)	-25.3	-1.7	0.4	4.3	39.1*
CCCCS(=O)(=O)CC(COc1ccccc1)OC(=O)c1ccccc1 (centres undefined)	-6.3	-3.0	1.3	0.6	34.9*
Cc1nnc2n1N=C(c1ccc(OC(F)F)cc1)C(C)S2 (centres undefined)	-5.3	-2.3	0.7	3.4	56.3*
SMILES	D2 PAM-1	D2 ag-1	D2 ag-2	D2 PAM-2	D2 antag
c1ccc(-c2ccccc2OCCCCN2CCCCC2)cc1	-11.2	-2.8	0.0	-21.2	74.9*
CCc1nnc(NC(=O)CSc2nnc(-c3ccncc3)n2C)s1	-5.2	-2.7	0.6	30.6*	-15.6
Cc1ccc(C(=O)N/N=C\c2cc3c(cc2Br)OCO3)s1	-10.5	-2.8	-0.6	-31.3	65.8*
COc1ccc2cc(C(=O)/C=C/c3cc(OC)c(O)c(OC)c3)ccc2c1	-4.0	-3.6	4.1	3.1	16.1
CCn1c2ccccc2c2cc(/C=N/NC(=O)c3cccc(C)c3)ccc21	7.8	0.7	0.8	8.3	-11.5
Cc1cc(C(=O)O)ccc1N/C=C1\CCCC(C)C1=O (centres undefined)	-25.4	-2.8	1.3	-3.6	-0.4
CN1C(=O)c2oc3ccccc3c(=O)c2C1c1cccnc1 (centres undefined)	-6.5	-2.1	nt	nt	nt
O=C(Nc1ccc(F)cc1)NC1CCN(Cc2ccccc2)CC1	-12.5	-5.2	0.2	-22.2	52.9*
COc1ccc(OC)c(/C=C2/Sc3ccccc3C2=O)c1	15.5	0.3	33.9*	-3.0	7.1
CC(=O)N(C(C)=O)N1C(=O)c2cccc3c(N4CCOCC4)ccc(c23)C1=O	-11.6	8.0	8.8	3.1	-3.5
COc1ccc(C(=O)NCCSCc2cccc(Cl)c2)cc1OC	-8.4	-5.5	-0.2	-1.3	32.0*
O=c1cc(-c2ccc([N+](=O)[O-])cc2)nc2cc(-c3ccc(Cl)cc3)[nH]n12	nt	nt	-1.4	-13.7	35.5*
CCOC(=O)C1CCN(c2ccccc2CN2CCN(c3ccccc3OCC)CC2)CC1	-24.1	-14.5	0.0	-18.1	61.3*
CCOc1ccc(NC(=O)c2ccc3c(c2)OCCO3)cc1S(=O)(=O)N(CC)CC	-7.6	-2.0	-0.5	-9.0	31.9*
Nc1nc(NCc2ccco2)nc(N2CCCC2)c1[N+](=O)[O-]	1.1	0.7	1.6	2.0	7.2
CC(C)NC(=O)COc1coc(CN2CCN(Cc3ccccc3)CC2)cc1=O	-2.0	0.8	1.6	1.1	-4.4
c1ccc(-c2nc3nonc3nc2-c2ccccc2)cc1	74.2*	?	0.6	11.7	40.8*
CC1CCC(NC(=O)c2ccc3c(c2)N(Cc2cccc(F)c2)C(=O)c2ccccc2S3)CC1 (centres undefined)	nt	nt	nt	-9.0	nt
Cc1cc(C)c(C#N)c(N2CCN(CCOc3ccc(Cl)cc3)CC2)n1	-42.1	2.0	1.0	-23.6	121.1*
Cc1ccnc2c1ccc1cccnc12	-9.4	2.9	0.5	-2.6	-0.4
CCCC(=O)Nc1ccc(Oc2ccc(NC(=O)CCC)cc2)cc1	11.8	-0.1	0.0	35.3*	-15.6
O=C(NN1C(=O)/C(=C/c2cc([N+](=O)[O-])ccc2O)SC1=S)c1ccccc1O	nt	nt	0.8	-9.4	-2.0
O=C(Cc1ccccc1)N1CCN(c2ccccc2F)CC1	-2.4	6.7	9.1	-4.8	-10.9
Cc1nc2scc(C)n2c(=O)c1S(=O)(=O)NCC1CCN(Cc2ccc(F)cc2)CC1	-27.5	-4.2	0.7	-7.9	34.2*
CCOC(=O)c1ccc(NC(=O)c2nc[nH]c2C(=O)N2CCc3ccccc3C2)cc1	-9.4	-3.8	0.6	-12.8	5.1
Cc1cccc(C(c2sc3nc(-c4ccco4)nn3c2O)N2CCN(Cc3ccccc3)CC2)c1 (centres undefined)	nt	nt	-1.1	-8.3	nt
O=C(Cn1cc([N+](=O)[O-])cn1)NCCc1nc2ccccc2[nH]1	-0.4	-6.6	2.0	3.7	-1.4
CC(C)OC(=O)c1c2c(n3ccccc13)C(=O)c1ccccc1C2=O	27.9	?	68.8*	7.2	5.0

From PubChem BioAssay
